# PubChem BioAssay
# The source made the active and inactive calls.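 How the source made its calls: active means GFP response below 50% of the DMSO control; inconclusive means fewer than 70 events counted for a yeast strain; inactive means the rest.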
# Assay: RPL19A-GFP modulators, yeast TOR pathway, confirmation, cell-based, S. cerevisiae, flow cytometry, cherry picks, mother/daughter gates (AID 2270)
# Conditions: S. cerevisiae RPL19A-GFP strain, 3 h, at 10 µM, stronger effect = lower value, 100 = same GFP as DMSO wells
row,Compound,GFP response vs DMSO
1,O=C(COC(=O)c1n[nH]c2ccccc12)c1cccc(Br)c1,96.5% (inactive)
2,Cc1c(C(=O)Nc2ccccc2)cnn1-c1ccccc1,98.2% (inactive)
3,Oc1c(CN2CCN(c3ccccc3)CC2)cc(Br)c2cccnc12,99.6% (inactive)
4,NC(=O)c1ccccc1-c1nc(-c2ccccc2)no1,97.6% (inactive)
5,CC(C(=O)O)n1nc(-c2ccccc2)c2ccccc21 (stereo not given),97.8% (inactive)
6,COc1cc(/C=C2/N=C(c3ccccc3)OC2=O)c(F)cc1OCc1ccccc1,99.1% (inactive)
7,COc1ccc(-c2nn(-c3ccccc3)cc2C(=O)NC(=S)NNC(=O)c2ccncc2)cc1,100% (inactive)
8,CCOC(=O)Cc1csc(NC(=O)CCCCCN2C(=O)c3cccc4cccc(c34)C2=O)n1,98.7% (inactive)
9,COC(=O)c1ccc(/C=C/C(=O)c2cccc(OC)c2)cc1,104% (inactive)
10,Cc1[nH][nH]c(=O)c1C(c1ccc(N(C)C)c(Br)c1)c1c(C)[nH][nH]c1=O,99.3% (inactive)
11,Cc1ccc(CCN2CC(C(=O)NCCCN(C)Cc3ccccc3)CC2=O)cc1 (stereo not given),99.1% (inactive)
12,COc1ccc(NC(=O)C2CCN(S(=O)(=O)c3ccc(OC)c(OC)c3)CC2)c(OC)c1,90.6% (inactive)
13,CN1CCc2c(sc3c2C(=O)NC(c2ccc4c(c2)OCO4)N3)C1 (stereo not given),98.4% (inactive)
14,Nc1cccnc1S(=O)(=O)c1ccccc1,98.8% (inactive)
15,N#Cc1ccccc1Cn1cc(/C=C/[N+](=O)[O-])c2ccccc21,96.3% (inactive)
16,CN(c1ccccc1)S(=O)(=O)c1ccc(C(=O)Nc2nnc(-c3ccc(F)cc3)o2)cc1,99.1% (inactive)
17,Cc1ccc(C)c(N2CCN(C(=O)c3ccccc3Br)CC2)c1,105% (inactive)
18,CCOC(=O)C(=CNNc1cccc(Cl)c1)C(=O)OCC,103% (inactive)
19,O=C(c1ccccc1F)N1CCN(c2ccccc2)CC1,97% (inactive)
20,O=C(C1CCN(Cc2nc(Cc3cccc(F)c3)no2)CC1)N1CCOCC1,99.5% (inactive)

row,Compound,GFP response vs DMSO
1,COC(=O)c1ccc(/C=N\NC(=O)c2ccc(C)cc2Cl)cc1,98.6% (inactive)
2,CCNC(=O)c1ccccc1-c1nc(-c2ccccc2Cl)no1,95.6% (inactive)
3,O=C(OCC(=O)N1CCN(C(=O)c2ccco2)CC1)c1cc(-c2ccc(Cl)c(Cl)c2Cl)nc2ccccc12,90.1% (inactive)
4,c1ccc(CSc2ccc(-c3ccccn3)nn2)cc1,101% (inactive)
5,N#C/C(=C\c1c(N2CCCCCC2)nc2ccccn2c1=O)C(=O)NCc1ccco1,96% (inactive)
6,Cc1ccc(Nc2c(-c3ccccn3)nc3ccc(C)cn23)cc1,97.4% (inactive)
7,Cc1ccc(-c2csc3ncn(Cc4ccc(C(=O)O)cc4)c(=O)c23)cc1C,98.8% (inactive)
8,CCOC(=O)c1ccc(NC(=O)CCc2nc(-c3ccc(Cl)cc3)no2)cc1,99.4% (inactive)
9,O=C(Nc1cc(Sc2ccccn2)cc([N+](=O)[O-])c1)c1ccc([N+](=O)[O-])cc1,97.8% (inactive)
10,O=C1c2ccccc2C(=O)N1OS(=O)(=O)c1ccc(F)cc1,74% (inactive)
11,Cc1ccc(N2CCN(C(=O)c3ccccc3Br)CC2)c(C)c1,100% (inactive)
12,CCCc1[nH]nc2c1C1(C(=O)N(C(C)C)c3ccccc31)C(C#N)=C(N)O2 (stereo not given),98.2% (inactive)
13,O=C1c2cccc3c([N+](=O)[O-])ccc(c23)C(=O)N1O,131% (inactive)
14,COC(=O)Cn1nc(-c2ccccc2)c2cc(Cl)ccc21,101% (inactive)
15,O=C1C(Cl)=C(NCCc2ccccc2)C(=O)N1CCc1ccccc1,103% (inactive)
16,O=c1c(-c2ccc(Cl)cc2)[n+]([O-])c2ccccc2n1O,103% (inactive)
17,CCc1ccccc1OCc1nnc(N)s1,101% (inactive)
18,Cc1ccc(/C=C2/SC(=S)N(C3CCCCC3)C2=O)o1,100% (inactive)
19,O=C(Cn1cc(/C=C\[N+](=O)[O-])c2ccccc21)Nc1ccccc1,97.4% (inactive)
20,Cc1nnc(NC(=O)c2ccc(S(=O)(=O)N3CCCCCC3)cc2)o1,99.4% (inactive)

# Same assay, conditions: S. cerevisiae RPL19A-GFP strain, 3 h, measured here: daughter cell gate, at 10 µM, stronger effect = lower value, 100 = same GFP as DMSO wells
row,Compound,GFP response vs DMSO [%]
1,O=C(COC(=O)c1n[nH]c2ccccc12)c1cccc(Br)c1,95.6
2,Cc1c(C(=O)Nc2ccccc2)cnn1-c1ccccc1,97.4
3,Oc1c(CN2CCN(c3ccccc3)CC2)cc(Br)c2cccnc12,101
4,NC(=O)c1ccccc1-c1nc(-c2ccccc2)no1,96.1
5,CC(C(=O)O)n1nc(-c2ccccc2)c2ccccc21 (stereo not given),99.6
6,COc1cc(/C=C2/N=C(c3ccccc3)OC2=O)c(F)cc1OCc1ccccc1,100
7,COc1ccc(-c2nn(-c3ccccc3)cc2C(=O)NC(=S)NNC(=O)c2ccncc2)cc1,101
8,CCOC(=O)Cc1csc(NC(=O)CCCCCN2C(=O)c3cccc4cccc(c34)C2=O)n1,99.3
9,COC(=O)c1ccc(/C=C/C(=O)c2cccc(OC)c2)cc1,102
10,Cc1[nH][nH]c(=O)c1C(c1ccc(N(C)C)c(Br)c1)c1c(C)[nH][nH]c1=O,98
11,Cc1ccc(CCN2CC(C(=O)NCCCN(C)Cc3ccccc3)CC2=O)cc1 (stereo not given),99.3
12,COc1ccc(NC(=O)C2CCN(S(=O)(=O)c3ccc(OC)c(OC)c3)CC2)c(OC)c1,92
13,CN1CCc2c(sc3c2C(=O)NC(c2ccc4c(c2)OCO4)N3)C1 (stereo not given),99.8
14,Nc1cccnc1S(=O)(=O)c1ccccc1,97.8
15,N#Cc1ccccc1Cn1cc(/C=C/[N+](=O)[O-])c2ccccc21,98.3
16,CN(c1ccccc1)S(=O)(=O)c1ccc(C(=O)Nc2nnc(-c3ccc(F)cc3)o2)cc1,102
17,Cc1ccc(C)c(N2CCN(C(=O)c3ccccc3Br)CC2)c1,102
18,CCOC(=O)C(=CNNc1cccc(Cl)c1)C(=O)OCC,102
19,O=C(c1ccccc1F)N1CCN(c2ccccc2)CC1,97.9
20,O=C(C1CCN(Cc2nc(Cc3cccc(F)c3)no2)CC1)N1CCOCC1,99

row,Compound,GFP response vs DMSO [%]
1,COC(=O)c1ccc(/C=N\NC(=O)c2ccc(C)cc2Cl)cc1,98.9
2,CCNC(=O)c1ccccc1-c1nc(-c2ccccc2Cl)no1,94.7
3,O=C(OCC(=O)N1CCN(C(=O)c2ccco2)CC1)c1cc(-c2ccc(Cl)c(Cl)c2Cl)nc2ccccc12,89.1
4,c1ccc(CSc2ccc(-c3ccccn3)nn2)cc1,97.1
5,N#C/C(=C\c1c(N2CCCCCC2)nc2ccccn2c1=O)C(=O)NCc1ccco1,97.9
6,Cc1ccc(Nc2c(-c3ccccn3)nc3ccc(C)cn23)cc1,106
7,Cc1ccc(-c2csc3ncn(Cc4ccc(C(=O)O)cc4)c(=O)c23)cc1C,97.3
8,CCOC(=O)c1ccc(NC(=O)CCc2nc(-c3ccc(Cl)cc3)no2)cc1,100
9,O=C(Nc1cc(Sc2ccccn2)cc([N+](=O)[O-])c1)c1ccc([N+](=O)[O-])cc1,98.4
10,O=C1c2ccccc2C(=O)N1OS(=O)(=O)c1ccc(F)cc1,89.4
11,Cc1ccc(N2CCN(C(=O)c3ccccc3Br)CC2)c(C)c1,97.6
12,CCCc1[nH]nc2c1C1(C(=O)N(C(C)C)c3ccccc31)C(C#N)=C(N)O2 (stereo not given),99.8
13,O=C1c2cccc3c([N+](=O)[O-])ccc(c23)C(=O)N1O,136
14,COC(=O)Cn1nc(-c2ccccc2)c2cc(Cl)ccc21,100
15,O=C1C(Cl)=C(NCCc2ccccc2)C(=O)N1CCc1ccccc1,103
16,O=c1c(-c2ccc(Cl)cc2)[n+]([O-])c2ccccc2n1O,102
17,CCc1ccccc1OCc1nnc(N)s1,98.8
18,Cc1ccc(/C=C2/SC(=S)N(C3CCCCC3)C2=O)o1,100
19,O=C(Cn1cc(/C=C\[N+](=O)[O-])c2ccccc21)Nc1ccccc1,97.4
20,Cc1nnc(NC(=O)c2ccc(S(=O)(=O)N3CCCCCC3)cc2)o1,99.3
